# Test results: PubChem BioAssay (NCI)
# This is part of a sample that, as a whole, favours compounds with a hit. Of some 83,000 tested, about 20% had one in any assay.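 Plates (96-well) were seeded with cells, treated with compound at one concentration, and incubated for 48 hours before percent growth was determined.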 A number with no mark means an inactive call. The source made the active and inactive calls. Rule for the calls: active = growth percent below 10; inactive = the rest.
# System: HCC-2998 colon
# Experiment: NCI-60 one-dose screen, 48 h (100 = growth as untreated, 0 = no growth, -100 = all killed)
# Conditions: 10 µM unless noted
row,SMILES,growth
1,CCNc1cc2c(cc1Br)-c1ccccc1C2=O,102%
2,Cn1cc(-c2noc(-c3cn(C)c4ncccc34)n2)c2cc(Cl)ccc21,99.8%
3,N#Cc1ccc(-c2ccc(COc3ccc(CC4SC(=O)NC4=O)cc3)cc2)cc1 (configuration not stated),83.2%
4,O=C(N[C@@H]1CCCc2ccccc21)[C@H](CCC(=O)N1CCN(C2CCCCC2)CC1)N1C(=O)[C@@H](N2C(=O)OC[C@@H]2c2ccccc2)[C@H]1/C=C/c1ccccc1,11.6%
5,CCOC(=O)/C(C#N)=C(\C)CCc1ccccc1,-6.07% (active)
6,COc1ccc(C(=O)CSc2nccc(Nc3ccc(C(=O)O)cc3)n2)cc1,104%
7,O=C(NCCCCCCCNC(=O)OCc1ccc2c(Cl)cc(Cl)c(O)c2n1)OCc1ccc2c(Cl)cc(Cl)c(O)c2n1,-75.8% (active)
8,CCN(CCO)CCC(=O)c1ccc([N+](=O)[O-])cc1,97.4%
9,CCOC(=O)COc1c(C)cc(SSc2cc(C)c(OCC(=O)OCC)c(C)c2)cc1C,112%
10,CC(C)C1=NOC(=O)C1=Cc1cn(-c2ccco2)nc1-c1ccccc1,101%
11,CCOC(=O)Nc1ccc2c(c1)/C(=N\NC(=S)NC)c1ccccc1-2,88.2%
12,COc1ccc(/C=C(/C(=O)c2ccc(Cl)cc2)C(=O)C(F)(F)F)cc1,93.4%
13,O=[N+]([O-])c1cccc(N=NNc2cccc([N+](=O)[O-])c2)c1,104%
14,COc1ccc2c(c1)c(-c1noc(-c3cn(C)c4ncc(F)cc34)n1)cn2C,90%
15,CCn1cc(-c2ccnc(NCCNS(=O)(=O)c3cccc4ccccc34)c2)c(-c2cccc(O)c2)n1,122%
16,Cc1ccc(-c2cc(O)c(-c3ccc(C)cc3C)cc2O)c(C)c1,77.7%
17,CCc1ccc(-c2ccc(COc3ccc(CC4SC(=O)NC4=O)cc3)cc2)cc1 (configuration not stated),89.6%
18,CCCn1ccnc1C(O)c1ccc(OCc2ccccc2)c(OC)c1 (configuration not stated),95.8%
19,O=C(Nc1cc(F)cc2cccnc12)c1cnc(N2CCNCC2)cn1,85.6%

row,SMILES,growth
1,O=C(CCCSc1nc(-c2ccccc2)cc(-c2ccccc2)n1)NO,17.7%
2,O=C(CCN1CCCCC1)c1ccc(Cl)cc1,112%
3,O=C(NCCCNC(=O)OCc1ccc2c(Br)cc(Br)c(O)c2n1)OCc1ccc2c(Br)cc(Br)c(O)c2n1,-42.5% (active)
4,Cc1ccc(N)c(O)c1,-4.78% (active)
5,COc1cc2c(=O)[nH]c3cc([N+](=O)[O-])ccc3c2cc1[N+](=O)[O-],62.8%
6,C/C=C/C1OC23CCCCC2C(C#N)(C(=N)O3)C1(C#N)C#N (configuration not stated),109%
7,Cc1ccc(S(=O)(=O)NCCCNc2nccc(-c3c(-c4cccc(F)c4)nc4occn34)n2)cc1,117%
8,COc1ccc2c(c1)C(C)Cc1c(ncnc1-n1cnc3ccccc31)N2C (configuration not stated),25.4%
9,Clc1ccccc1/C=N\Nc1ccccn1,111%
10,CC(C)C1=NOC(=O)C1=Cc1cn(-c2ccccc2)nc1-c1cccc([N+](=O)[O-])c1,87.3%
11,CC(C)C1=NOC(=O)C1=Cc1cn(-c2cccnc2)nc1-c1ccccc1,111%
12,O=C1COCCN1c1ccc(NCc2cn(Cc3ccccc3)c3ccccc23)cc1,105%
13,COc1ccc(N(c2nc(-c3ccc([N+](=O)[O-])cc3)cs2)C(C)C)cc1,101%
14,OC(c1ccc(Cl)cc1)(c1ccc(Cl)cc1)C(O)(c1ccc(Cl)cc1)c1ccc(Cl)cc1,48.6%
15,O=C(NCc1ccc(Cn2c(=O)sn(-c3ccccc3)c2=O)cc1)OCc1ccc2c(Br)cc(Br)c(O)c2n1,-80% (active)
16,O=S(=O)(NCCNc1nccc(-c2c(-c3cccc(F)c3)nc3occn23)n1)c1ccc(C(F)(F)F)cc1,125%
17,O=C(Nc1ccc(Cl)c(C(F)(F)F)c1)Nc1ccc(-c2cccnc2)cc1N1CCC(CO)CC1,13.9%
18,O=C(CCNCc1ccccc1)c1ccccc1,107%
